Results on 69 molecules are retold here after publication PMC4336329 (PLoS ONE, 2015).

Hit rate of the full screen: of about 310,000 compounds, about 14,000 (4.5%) showed an effect of 50% or more. The effect is printed as a negative number. For the sample, strong results were picked, then their nearest neighbours and some compounds at random.
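Note: peak tail current of the secondary pulse compared with the same well before compound.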

The assay deals with human ether-à-go-go-related gene (hERG) potassium channel (human, UniProt Q12809). As to the kind of experiment: primary screen, population patch clamp on CHO cells stably expressing hERG; higher = less effect of the substance.
human ether-à-go-go-related gene (hERG) potassium channel, sequence (Q12809 whole entry, looked up): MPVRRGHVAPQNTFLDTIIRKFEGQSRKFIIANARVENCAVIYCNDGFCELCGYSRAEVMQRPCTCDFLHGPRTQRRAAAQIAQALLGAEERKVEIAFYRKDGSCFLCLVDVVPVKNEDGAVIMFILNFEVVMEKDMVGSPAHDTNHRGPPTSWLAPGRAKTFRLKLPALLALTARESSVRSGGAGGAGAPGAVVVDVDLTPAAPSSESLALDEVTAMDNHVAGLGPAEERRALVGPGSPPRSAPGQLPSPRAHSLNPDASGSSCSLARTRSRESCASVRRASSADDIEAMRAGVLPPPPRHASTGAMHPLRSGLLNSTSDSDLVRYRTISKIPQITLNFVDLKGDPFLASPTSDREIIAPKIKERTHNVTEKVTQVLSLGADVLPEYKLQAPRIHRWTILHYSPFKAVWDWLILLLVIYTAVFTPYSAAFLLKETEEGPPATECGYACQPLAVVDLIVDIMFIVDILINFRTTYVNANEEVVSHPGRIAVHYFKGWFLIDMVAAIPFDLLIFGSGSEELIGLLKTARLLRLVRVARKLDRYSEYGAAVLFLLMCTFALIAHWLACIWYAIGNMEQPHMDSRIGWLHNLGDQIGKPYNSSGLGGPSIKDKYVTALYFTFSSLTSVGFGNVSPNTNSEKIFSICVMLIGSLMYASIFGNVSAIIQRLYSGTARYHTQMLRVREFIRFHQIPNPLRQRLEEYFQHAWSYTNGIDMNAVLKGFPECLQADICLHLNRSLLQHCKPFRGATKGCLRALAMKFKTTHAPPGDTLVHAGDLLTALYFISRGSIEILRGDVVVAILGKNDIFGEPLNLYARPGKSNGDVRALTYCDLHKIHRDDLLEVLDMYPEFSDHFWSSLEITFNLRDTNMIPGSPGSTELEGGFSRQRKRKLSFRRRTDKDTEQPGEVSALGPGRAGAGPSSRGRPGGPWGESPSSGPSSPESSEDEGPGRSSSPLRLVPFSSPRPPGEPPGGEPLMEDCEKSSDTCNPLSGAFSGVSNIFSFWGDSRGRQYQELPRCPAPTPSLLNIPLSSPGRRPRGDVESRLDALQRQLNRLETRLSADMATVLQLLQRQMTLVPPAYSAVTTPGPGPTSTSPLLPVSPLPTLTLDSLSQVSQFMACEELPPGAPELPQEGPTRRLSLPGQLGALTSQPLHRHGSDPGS
For `COc1ccc(OC)c(N2C(=O)NC(=O)C3(Cc4cc(C)ccc4N(C)C3)C2=O)c1` (stereo not drawn), the “hERG current change (%, negative = inhibition) at 10uM” value is listed as -5.52%.

For the molecule `O=C(COC(=O)c1cccc(S(=O)(=O)NCc2ccccc2)c1)NCC1CCCO1` (stereo not drawn), the “hERG current change (%, negative = inhibition) at 10uM” value came out at 3.36%.

On to `CC(C)(C)[C@@H]1C=C(C(=O)N2CCN(Cc3ccc4c(c3)OCO4)CC2)O[C@H](OCc2ccc(CO)cc2)C1`, for which the “hERG current change (%, negative = inhibition) at 10uM” value is given as -35%.

As to `COC(=O)C1Cc2ccccc2CN1S(=O)(=O)c1ccc(C)cc1` (stereo not drawn), the “hERG current change (%, negative = inhibition) at 10uM” value is 1.57%.

Regarding `O=C(c1ccccc1)c1cccn1CC(=O)N1CCN(C2CCCCC2)CC1`, the “hERG current change (%, negative = inhibition) at 10uM” value is listed as -52.6%.

For `CS(=O)(=O)Nc1ccc(C2=NN(C(=O)c3ccco3)C(c3cccc(F)c3)C2)cc1` (stereo not drawn), the “hERG current change (%, negative = inhibition) at 10uM” value is listed as -78.3%.

For `CCN(CC(=O)NCc1cccs1)C(=O)c1cccc(S(=O)(=O)N2CCc3ccccc32)c1`, the “hERG current change (%, negative = inhibition) at 10uM” value is -71.3%.

For the molecule `Cc1cc(C#N)c(C)n1-c1cc(S(=O)(=O)N2CCOCC2)ccc1N1CCCC1`, the “hERG current change (%, negative = inhibition) at 10uM” value was -14.3%.

Consider `COC(=O)c1ccc(OCC(O)CN(CC(C)C)CC(C)C)cc1` (stereo not drawn), for which the “hERG current change (%, negative = inhibition) at 10uM” value is on record as -4.37%.

As to `CCOc1cc(-c2sc(Nc3cc(C)ccc3OC)n[n+]2-c2ccccc2)ccc1OC.[Cl-]`, the “hERG current change (%, negative = inhibition) at 10uM” value is given as -68.7%.

As for `O=C(CN1CCN(C(=O)N2CCOCC2)CC1)Nc1cc(Cl)ccc1Cl`, the “hERG current change (%, negative = inhibition) at 10uM” value is recorded as -59.9%.

In the case of `CCCCC[C@H]1CN(CCc2ccccc2)C(=O)[C@@H]1CC(=O)NCc1ccc(OC)cc1`, the “hERG current change (%, negative = inhibition) at 10uM” value is -61.8%.

Consider `Fc1ccc(-c2csc3ncnc(N4CCN(Cc5ccccc5)CC4)c23)cc1`, for which the “hERG current change (%, negative = inhibition) at 10uM” value is recorded as -2.14%.

Regarding `Cc1nc2nc(SCc3ccc([N+](=O)[O-])cc3)[nH]c2cc1Br`, the “hERG current change (%, negative = inhibition) at 10uM” value is on record as 1.02%.

`Cc1ccc(-c2c[n+](CC(=O)Nc3nc(-c4ccc(F)cc4)cs3)c3n2CCC3)cc1.[Cl-]`: the “hERG current change (%, negative = inhibition) at 10uM” value is -74.2%.

Consider `O=C(COc1ccc(Br)cc1CNCCCN1CCOCC1)Nc1ccccc1`, for which the “hERG current change (%, negative = inhibition) at 10uM” value is given as -47.8%.

As to `Cc1ccc(S(=O)(=O)N(C)/N=C/C=C/c2ccccc2)cc1`, the “hERG current change (%, negative = inhibition) at 10uM” value was found to be 0.391%.

With `CS(=O)(=O)N1CCN(C(=O)Cc2ccc(Br)cc2)CC1`, the “hERG current change (%, negative = inhibition) at 10uM” value was -1.44%.

`COc1ccc(CCNCc2cccc(C(F)(F)F)c2)cc1OC.O=C(O)C(=O)O`: the “hERG current change (%, negative = inhibition) at 10uM” value was 0.584%.

For the molecule `O=C(CCc1nnc2n(Cc3ccc(F)cc3)c(=O)c3ccccc3n12)N1CCN(c2ccccn2)CC1`, the “hERG current change (%, negative = inhibition) at 10uM” value is on record as -79.2%.

On to `C=CCn1c(SCc2ccc(C#N)cc2)nnc1-c1ccccc1`, for which the “hERG current change (%, negative = inhibition) at 10uM” value is given as -57.8%.

With `N#Cc1nc(-c2ccc(OCc3ccccc3)cc2)oc1NCc1ccco1`, the “hERG current change (%, negative = inhibition) at 10uM” value is recorded as 7.75%.

Take `CCOc1ccc2nc(N3CCC(C(=O)Nc4nnc(CC)s4)CC3)sc2c1`: the “hERG current change (%, negative = inhibition) at 10uM” value was 11.9%.

As for `COC(=O)C(Cc1ccccc1)NC(=O)c1ccc(C)cc1` (stereo not drawn), the “hERG current change (%, negative = inhibition) at 10uM” value was determined as 5.08%.

For the molecule `Clc1ccc(-c2csc(N/N=C\c3cccnc3)n2)cc1`, the “hERG current change (%, negative = inhibition) at 10uM” value is 6.05%.

On to `O=S(=O)(c1cccc(Br)c1)N1CCN(c2ccnc3cc(Cl)ccc23)CC1`, for which the “hERG current change (%, negative = inhibition) at 10uM” value worked out at 8.43%.

`COC(=O)C(=O)/C=C(\O)c1c(C)cc(C)cc1C`: the “hERG current change (%, negative = inhibition) at 10uM” value is recorded as 14.9%.

As for `CCOc1cc(NC(=O)c2ccco2)c(OCC)cc1NC(=O)COc1ccccc1C`, the “hERG current change (%, negative = inhibition) at 10uM” value is given as 26.4%.

For `C=CCNC(=O)C1(c2ccccc2)CC1(Cl)Cl` (stereo not drawn), the “hERG current change (%, negative = inhibition) at 10uM” value is listed as -5.1%.

Turning to `COc1ccc(NC(=O)CN2CCN(c3ccccc3F)CC2)cc1`, the “hERG current change (%, negative = inhibition) at 10uM” value was -18.1%.

For the molecule `O=C(COc1ccc(S(=O)(=O)N2CCOCC2)cc1)Nc1ccc(Cl)c(C(F)(F)F)c1`, the “hERG current change (%, negative = inhibition) at 10uM” value worked out at -13.1%.

As for `CCC(C)c1ccccc1N1CC(C(=O)N2CCN(C(=O)c3ccco3)CC2)CC1=O` (stereo not drawn), the “hERG current change (%, negative = inhibition) at 10uM” value amounted to -12.6%.

Turning to `Oc1cccc(-c2nc3c4c(ncn3n2)-c2ccccc2CC42CCCC2)c1`, the “hERG current change (%, negative = inhibition) at 10uM” value is on record as -7.64%.

With `COc1ccc(CNCC(O)(c2ccc(F)cc2)c2ccc(F)cc2)cc1OC`, the “hERG current change (%, negative = inhibition) at 10uM” value is given as -62.1%.

Regarding `COCc1ccc(CN2CCCC(CO)(Cc3ccccc3C)C2)o1` (stereo not drawn), the “hERG current change (%, negative = inhibition) at 10uM” value is reported as 2.18%.

On to `COCCN(Cc1cc2cc3c(cc2nc1Cl)OCO3)C(=O)Nc1ccc(OC)cc1`, for which the “hERG current change (%, negative = inhibition) at 10uM” value turned out to be 14.7%.

In the case of `Cc1cccc(OCCCCn2c(CO)nc3ccccc32)c1`, the “hERG current change (%, negative = inhibition) at 10uM” value is on record as -5.5%.

Regarding `CN1C2CCC1CC(NC(=O)CSCc1ccc(Cl)cc1Cl)C2` (stereo not drawn), the “hERG current change (%, negative = inhibition) at 10uM” value is given as -57.4%.

Turning to `Cc1ccc(-n2ncc3c2CCCC3NC(=O)c2csnn2)cc1C` (stereo not drawn), the “hERG current change (%, negative = inhibition) at 10uM” value came to -33.2%.

`COc1ccc(NC(=O)c2cn(CCC#N)nc2-c2cccs2)cc1`: the “hERG current change (%, negative = inhibition) at 10uM” value is given as -11.3%.

`O=C(COC(=O)c1cccc2ccccc12)Nc1cccnc1Cl`: the “hERG current change (%, negative = inhibition) at 10uM” value was 0.703%.

Turning to `CN(C)S(=O)(=O)N1CCC(C(=O)O)(c2ccccc2)CC1`, the “hERG current change (%, negative = inhibition) at 10uM” value was 18.7%.

`CC(C)c1nc(-c2ccc([N+](=O)[O-])cc2)cs1`: the “hERG current change (%, negative = inhibition) at 10uM” value came out at 1.87%.

Turning to `C=CCN1C(=O)C(Cc2ccccc2)SC1=Nc1ccc(C(=O)O)cc1` (stereo not drawn), the “hERG current change (%, negative = inhibition) at 10uM” value is on record as -3.37%.

Regarding `CCC1=NN(C(=O)c2ccccc2Br)C(O)(c2ccc(Br)cc2)C1` (stereo not drawn), the “hERG current change (%, negative = inhibition) at 10uM” value is 25.2%.

In the case of `CCc1c(C(=O)Nc2cc(C)cc(C)c2)[nH]c(C)c1C(C)=O`, the “hERG current change (%, negative = inhibition) at 10uM” value was determined as 12.7%.

As to `Cc1ccc(-n2[nH]c(C)c(C=Nc3cc(C)ccn3)c2=O)cc1`, the “hERG current change (%, negative = inhibition) at 10uM” value is -1.12%.

As for `CC(CCc1ccccc1)NCC(O)COc1ccccc1` (stereo not drawn), the “hERG current change (%, negative = inhibition) at 10uM” value is on record as -73.4%.

Regarding `Cc1cc(C(=O)N2CCCC(C(=O)c3cccc4ccccc34)C2)nc(C)n1` (stereo not drawn), the “hERG current change (%, negative = inhibition) at 10uM” value is recorded as -2.09%.

Regarding `O=C(Nc1ccc(Cl)c(C(F)(F)F)c1)NC1CC2CCCC(C1)N2Cc1ccccc1` (stereo not drawn), the “hERG current change (%, negative = inhibition) at 10uM” value is -71%.

Turning to `OCCC1CN(Cc2nc3ccccc3s2)CCN1C1CCCC1` (stereo not drawn), the “hERG current change (%, negative = inhibition) at 10uM” value was -48.9%.

On to `CC(=O)Nc1ccc(NC(=O)c2ccc(COc3ccccc3Br)o2)cc1`, for which the “hERG current change (%, negative = inhibition) at 10uM” value is on record as 17.1%.

Turning to `COc1ccc2cc(-c3[nH]ncc3CNCCn3nc(C)cc3C)ccc2c1`, the “hERG current change (%, negative = inhibition) at 10uM” value is recorded as -63.2%.

As for `Cn1c(=O)c2c(nc(CN3CCN(Cc4ccccc4)CC3)n2Cc2ccc(Cl)cc2)n(C)c1=O`, the “hERG current change (%, negative = inhibition) at 10uM” value is reported as -68%.

On to `CCOC(=O)c1c(C)n(C)c2cc(Br)c(C)cc12`, for which the “hERG current change (%, negative = inhibition) at 10uM” value is given as 23.3%.

In the case of `CCN(CC)S(=O)(=O)c1ccc(OC)c(NC(=O)Cn2cnc3c2c(=O)n(C)c(=O)n3C)c1`, the “hERG current change (%, negative = inhibition) at 10uM” value is -41.3%.

Consider `CN(C)c1cc[n+](CC(=O)Nc2ccc(Cl)cc2)cc1.[Cl-]`, for which the “hERG current change (%, negative = inhibition) at 10uM” value is 7.28%.

On to `O=C(CN1CCCCCCC1)Nc1ccc(Cl)cc1Cl`, for which the “hERG current change (%, negative = inhibition) at 10uM” value was 35.9%.

As to `CCCCCNC(=O)Cc1ccc(S(=O)(=O)N2CCOCC2)s1`, the “hERG current change (%, negative = inhibition) at 10uM” value was -5.94%.

In the case of `O=C(Nc1nc2ccccc2[nH]1)c1ccc(S(=O)(=O)N2CCOCC2)cc1`, the “hERG current change (%, negative = inhibition) at 10uM” value was 2.85%.

`CCOC(=O)N1CCN(c2nc(-c3ccccc3)c3cc(C)ccc3n2)CC1`: the “hERG current change (%, negative = inhibition) at 10uM” value is -8.98%.

As for `CCOC(=O)C1=C(C)NC(=O)NC1c1cc(Br)c(O)c(OC)c1` (stereo not drawn), the “hERG current change (%, negative = inhibition) at 10uM” value was -2.71%.

For `O=C(O)c1ccccc1-c1nc2ccccc2c(=O)n1O`, the “hERG current change (%, negative = inhibition) at 10uM” value is reported as 14.9%.

`CCCOc1ccc(N2C(=O)CC(N3CCOCC3)C2=O)cc1` (stereo not drawn): the “hERG current change (%, negative = inhibition) at 10uM” value is on record as -3.38%.

In the case of `CCN(CC)CCNC(=O)CNC(=S)N(CCCN1CCOCC1)Cc1cccs1`, the “hERG current change (%, negative = inhibition) at 10uM” value was found to be 15.7%.

In the case of `CC(C)C(C(=O)NCC1CCCO1)N(Cc1ccccc1)C(=O)CNS(=O)(=O)c1ccccc1` (stereo not drawn), the “hERG current change (%, negative = inhibition) at 10uM” value is reported as 18.4%.

For `O=C1Cc2ccccc2Sc2ccccc21`, the “hERG current change (%, negative = inhibition) at 10uM” value is 1.13%.

For the molecule `Cc1cccc(C(=O)NC(=S)N2CCN(C(=S)NC(=O)c3cccc(C)c3)CC2)c1`, the “hERG current change (%, negative = inhibition) at 10uM” value is -0.873%.

In the case of `COc1ccc(-c2[nH]ncc2CNCCc2ncccc2C)cc1F`, the “hERG current change (%, negative = inhibition) at 10uM” value is -41.7%.
